BioA inh-1 = M. tuberculosis BioA enzyme inhibitors, primary screen, biochemical, plate reader, single point, HTS. purified M. tuberculosis BioA enzyme. inhibition, % at 9.99 µM. 360,000 compounds, 0.096% hits. AID 602481, 2012; in the data active = inhibition above about 40%
PrP UTR inh = inhibition of PrP 5' UTR reporter expression | cell-based PrP 5' UTR mRNA reporter, plate reader | 340,000 compounds, 0.35% hits | inhibition, % (concentration not given with the values); in the data active = inhibition above about 52%
FadD28 FP inh = inhibitors of FadD28 bisubstrate probe binding, primary screen, biochemical, fluorescence polarization, single point; 360,000 compounds, 0.22% hits; AID 588549, 2011; inhibition, % at 12.5 µM; in the data active = inhibition above about 8.5%, passing the limit was not always enough
TcdB inh = TcdB glycohydrolase inhibitors, primary screen, biochemical, single point, plate reader; Toxin B (Clostridioides difficile), P18177; TcdB glycohydrolase enzymatic assay; inhibition, % at 9.99 µM; 350,000 compounds, 0.24% hits; in the data active = inhibition above about 10%
PfHsp40 yeast = rescue of yeast from PfHsp40 toxicity, primary screen, S. cerevisiae, ATP luminescence | S. cerevisiae expressing PfHsp40, growth rescue | growth rescue, % at 12.5 µM | 340,000 compounds, 0.68% hits; in the data active = growth rescue above about 28%, passing the limit was not always enough;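 note: yeast W303a lacking pdr1 and pdr3 grown in galactose medium; growth measured after three days at 30 °C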
Yp Topo-I inh = Yersinia pestis topoisomerase I inhibitors, primary screen, biochemical, cleavage product accumulation, plate reader, single point; DNA topoisomerase I (Yersinia pestis CO92); Y. pestis Topo-I cleavage product accumulation; activity, % at 10 µM; 360,000 compounds, 0.064% hits; AID 504884, 2011; in the data active = activity above about 50%, passing the limit was not always enough
BioA inh-2 = Mtb BioA enzyme inhibitors, dose response, biochemical, plate reader, cherry-pick samples, set 03. shares compounds with BioA inh-1. purified BioA enzyme. max activity, %. 310 tested, under 10 active;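 note: top concentration of the dilution series was 10 µM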
Target sequence (P9WQ81 whole entry, looked up): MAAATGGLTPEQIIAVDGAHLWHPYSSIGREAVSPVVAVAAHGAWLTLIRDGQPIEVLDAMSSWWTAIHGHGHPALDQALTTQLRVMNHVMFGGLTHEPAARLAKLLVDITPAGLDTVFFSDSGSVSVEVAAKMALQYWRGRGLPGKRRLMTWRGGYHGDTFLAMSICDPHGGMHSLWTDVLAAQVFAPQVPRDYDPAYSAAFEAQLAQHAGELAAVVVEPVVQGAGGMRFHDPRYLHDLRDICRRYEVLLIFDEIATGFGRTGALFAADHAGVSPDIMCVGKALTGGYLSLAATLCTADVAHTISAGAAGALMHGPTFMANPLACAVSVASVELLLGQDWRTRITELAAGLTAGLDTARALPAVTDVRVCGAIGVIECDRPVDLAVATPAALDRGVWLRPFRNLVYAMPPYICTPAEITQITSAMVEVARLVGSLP
HepG2 cytotox = cytotoxicity in HepG2 cells, dose response, cytotoxicity control, cell-based, plate reader, cherry-pick, two tests. shares compounds with BioA inh-1. max activity, %. 310 tested, under 10 active
NIH3T3 tox 5 = cytotoxicity in NIH3T3 fibroblasts, dose response, cytotoxicity control, cell-based, plate reader, cherry-pick, two tests; shares compounds with BioA inh-1; activity change, negative = cytotoxicity, % at 26 µM; 310 tested, under 10 active; AID 651900, 2012
Each line names hits and unclear results; the compound was inactive in the other large screens (follow-up assays come after a bar, where shown). Shown are actives, neighbours in structure and some others; about 1.2% of the full set was active somewhere. Unless noted, the rule behind the calls is not given here.

Cc1nc2c(C(=O)N3CCN(c4ccccn4)CC3)cnn2c(C)c1Cc1cccc(Cl)c1	BioA inh-1 40 (no result: TcdB inh) | BioA inh-2 inactive | HepG2 cytotox inactive | NIH3T3 tox 5 inactive
O=C(CSc1nnc(-c2ccncc2)n1-c1ccc(Cl)cc1)NCc1cccs1	BioA inh-1 47 (no result: TcdB inh) | BioA inh-2 inactive | HepG2 cytotox inactive | NIH3T3 tox 5 inactive
C[C@H](CO)N1C[C@H](C)[C@@H](CN(C)C(=O)Nc2ccc(C(F)(F)F)cc2)OCCCC[C@H](C)Oc2ccc(NS(C)(=O)=O)cc2C1=O	none (no result: PrP UTR inh, FadD28 FP inh, PfHsp40 yeast, Yp Topo-I inh)
C[C@H]1CCC[C@@H](O)CCC/C=C/c2cc(O)cc(O)c2C(=O)O1	none (no result: TcdB inh)
CCCN1C[C@H](C)[C@@H](OC)CN(C)C(=O)c2cc(NC(=O)c3cccc(F)c3)ccc2OC[C@@H]1C	none (no result: PrP UTR inh, FadD28 FP inh, PfHsp40 yeast, Yp Topo-I inh)
CC1CN(C(=O)Nc2ccc3snnc3c2)c2ccccc21 (stereo not given)	BioA inh-1 63 | BioA inh-2 inactive | HepG2 cytotox inactive | NIH3T3 tox 5 inactive
CO[C@H]1CN(C)C(=O)c2cc(NC(=O)NC(C)C)ccc2OC[C@H](C)N(C(=O)C2CCC2)C[C@@H]1C	none (no result: PrP UTR inh, FadD28 FP inh, TcdB inh, PfHsp40 yeast, Yp Topo-I inh)
Cc1ccc(S(=O)(=O)N(C)C[C@@H]2OCCCC[C@H](C)Oc3ccc(NC(=O)NC(C)C)cc3C(=O)N([C@H](C)CO)C[C@H]2C)cc1	none (no result: PrP UTR inh, FadD28 FP inh, PfHsp40 yeast, Yp Topo-I inh)
CCc1c(C)nc2ncnn2c1Nc1ccc(C#N)c(Cl)c1	BioA inh-1 40 (no result: TcdB inh) | BioA inh-2 inactive | HepG2 cytotox inactive | NIH3T3 tox 5 inactive
O=C(Nc1ccc(F)c(Cl)c1)C1CCCN(c2cnccn2)C1 (stereo not given)	BioA inh-1 41 | BioA inh-2 inactive | HepG2 cytotox inactive | NIH3T3 tox 5 inactive
O=C(Cc1ccccc1)N1CC[C@@H]2[C@H](CO)Nc3ccc(Br)cc3[C@@H]21	BioA inh-1 44 (no result: PrP UTR inh, FadD28 FP inh, PfHsp40 yeast, Yp Topo-I inh) | BioA inh-2 inactive | HepG2 cytotox inactive | NIH3T3 tox 5 inactive
Cc1ccc(/C=C(\CCC(=O)O)c2nc3ccccc3s2)cc1[N+](=O)[O-]	BioA inh-1 90 | BioA inh-2 inactive | HepG2 cytotox inactive | NIH3T3 tox 5 inactive
O=C(c1ccc(S(=O)(=O)Nc2ccccc2F)cc1)N1CCN(c2ccccc2O)CC1	BioA inh-1 67 | BioA inh-2 inactive | HepG2 cytotox inactive | NIH3T3 tox 5 inactive
C[C@@H]1CN([C@@H](C)CO)C(=O)c2cccc(NC(=O)Nc3ccc4c(c3)OCO4)c2O[C@@H]1CN(C)S(=O)(=O)c1cccs1	none (no result: PrP UTR inh, FadD28 FP inh, PfHsp40 yeast, Yp Topo-I inh)
O=c1oc2ccccc2cc1-c1cn2cccnc2n1	none (no result: TcdB inh)
COc1ccc2c3c([nH]c2c1)[C@@H](CO)N(C(=O)NC(C)C)CC31CCN(C(=O)NC(C)C)CC1	none (no result: BioA inh-1, PrP UTR inh, FadD28 FP inh, PfHsp40 yeast, Yp Topo-I inh)
O=C(C1CCOCC1)N1CC[C@@H]2[C@H]1c1cc(Br)ccc1N[C@@H]2CO	BioA inh-1 74 (no result: PrP UTR inh, FadD28 FP inh, PfHsp40 yeast, Yp Topo-I inh) | BioA inh-2 inactive | HepG2 cytotox inactive | NIH3T3 tox 5 inactive
CO[C@@H]1CN(C)C(=O)c2cc(NC(=O)c3cc(C)on3)ccc2OC[C@H](C)N(C(=O)C2CC2)C[C@H]1C	none (no result: PrP UTR inh, FadD28 FP inh, PfHsp40 yeast, Yp Topo-I inh)
Cc1cnc(C(=O)NC2CC(C)(C)Cc3c2cnn3-c2cccc(F)c2)cn1 (stereo not given)	BioA inh-1 63 | BioA inh-2 inactive | HepG2 cytotox inactive | NIH3T3 tox 5 inactive
O=C(C[C@H]1CC[C@H](NC(=O)CN2CCOCC2)[C@H](CO)O1)NC1CCCCC1	none (no result: PrP UTR inh, FadD28 FP inh, PfHsp40 yeast, Yp Topo-I inh)
CCNC(=O)[C@H]1[C@H](CO)[C@H]2Cn3c(ccc(-c4cccc(F)c4)c3=O)[C@H]2N1C(=O)Cc1cccnc1	BioA inh-1 42 (no result: PrP UTR inh, FadD28 FP inh, PfHsp40 yeast, Yp Topo-I inh) | BioA inh-2 inactive | HepG2 cytotox inactive | NIH3T3 tox 5 inactive
C/C=C/c1ccc2c(c1)O[C@@H](CN(C)C(=O)NC(C)C)[C@@H](C)CN([C@@H](C)CO)S2(=O)=O	none (no result: PrP UTR inh, FadD28 FP inh, PfHsp40 yeast, Yp Topo-I inh)
O=C(C1CCOCC1)N1CC[C@@H]2[C@H](CO)Nc3ccc(Br)cc3[C@@H]21	BioA inh-1 72 (no result: PrP UTR inh, FadD28 FP inh, PfHsp40 yeast, Yp Topo-I inh) | BioA inh-2 inactive | HepG2 cytotox inactive | NIH3T3 tox 5 inactive
O=C(Nc1cccnc1)c1ccc(Oc2ccccc2)cc1	BioA inh-1 69 (no result: TcdB inh) | BioA inh-2 inactive | HepG2 cytotox inactive | NIH3T3 tox 5 inactive
Cc1cc(S(=O)(=O)c2ccc([N+](=O)[O-])cn2)ccc1Br	none (no result: BioA inh-1)
O=C(Nc1cccc(F)c1)C1CCCN(c2cnccn2)C1 (stereo not given)	BioA inh-1 53 | BioA inh-2 inactive | HepG2 cytotox inactive | NIH3T3 tox 5 inactive
Cc1ccc(S(=O)(=O)NCC[C@H]2CC[C@@H](NC(=O)c3ccccn3)[C@@H](CO)O2)cc1	none (no result: PrP UTR inh, FadD28 FP inh, PfHsp40 yeast, Yp Topo-I inh)
CNc1ccc(/C=C(\CCC(=O)O)c2nc3ccccc3s2)cc1[N+](=O)[O-]	none (no result: BioA inh-1, TcdB inh)
O=C(Nc1nccs1)[C@H]1[C@H](CO)[C@H]2Cn3c(ccc(-c4cccnc4)c3=O)[C@H]2N1CC1CCCC1	BioA inh-1 52 (no result: PrP UTR inh, FadD28 FP inh, PfHsp40 yeast, Yp Topo-I inh) | BioA inh-2 inactive | HepG2 cytotox inactive | NIH3T3 tox 5 inactive
COCC(=O)NC[C@H]1N[C@H](CO)[C@H]1c1ccc(C2=CCCC2)cc1	none (no result: PrP UTR inh, FadD28 FP inh, TcdB inh, PfHsp40 yeast, Yp Topo-I inh)
COc1ccc(NC(=O)c2ccc(Cl)nc2)cc1S(=O)(=O)N1CCOCC1	BioA inh-1 59 | BioA inh-2 inactive | HepG2 cytotox inactive | NIH3T3 tox 5 inactive
Cc1ccc(-n2ncc3c2CC(C)(C)CC3NC(=O)CCc2cccnc2)cc1 (stereo not given)	BioA inh-1 45 | BioA inh-2 inactive | HepG2 cytotox inactive | NIH3T3 tox 5 inactive
C[C@H]1CCCCO[C@H](CN(C)Cc2ccncc2)[C@@H](C)CN([C@@H](C)CO)C(=O)c2cc(NC(=O)NC3CCCCC3)ccc2O1	none (no result: PrP UTR inh, FadD28 FP inh, PfHsp40 yeast, Yp Topo-I inh)
Cc1c(Cl)cccc1-n1c(SCC(=O)NCc2cccs2)nnc1-c1ccncc1	none (no result: TcdB inh)
Cc1cc(C)n(-c2ccc(C(=O)Nc3ccc4c(c3)OCO4)cc2)n1	BioA inh-1 44 (no result: TcdB inh) | BioA inh-2 inactive | HepG2 cytotox inactive | NIH3T3 tox 5 inactive
COC(=O)c1cn(-c2ccccc2)nc1-c1ccc(OC)cc1	none (no result: BioA inh-1)
COc1ccccc1S(=O)(=O)N1CC[C@@H]2[C@H](CO)Nc3ccc(-c4ccccc4)cc3[C@@H]21	BioA inh-1 43 (no result: PrP UTR inh, FadD28 FP inh, PfHsp40 yeast, Yp Topo-I inh) | BioA inh-2 inactive | HepG2 cytotox inactive | NIH3T3 tox 5 inactive
Cc1c(OC(C)C(=O)NCc2ccccn2)ccc2c3c(c(=O)oc12)CCC3 (stereo not given)	BioA inh-1 43 | BioA inh-2 inactive | HepG2 cytotox inactive | NIH3T3 tox 5 inactive
